Assay results reported in PubChem BioAssay (Tox21).
“And” between values parts separate entries of the source, which are not always exact repeats. Equal values may be shown once. Records with an inconclusive call do not appear. Some compounds were tested as several samples or in several runs, with calls that do not always agree. The source made the active and inactive calls. Unless noted, the call rests on the fitted dose curve.

Experiment: qHTS assay for small molecule agonists of the p53 signaling pathway (AID 651631); further: nearly all actives have a fitted effect of over 15% in size
Conditions: HCT-116 p53RE-bla reporter, beta-lactamase FRET ratio, 16 h; series mostly up to 73.3 µM; activation: at the top concentration
In short: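 Testing took place in human colorectal HCT-116 cells with stable p53RE-driven beta-lactamase. After 16 h of compound exposure at 37 °C, a FRET substrate was added and fluorescence recorded 2 h later.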
On the % scale 0 is the no-effect control and ±100 the full control effect; potency means the concentration at half of the fitted maximal effect.

SMILES	Potency	activation
CO/N=C(\C(=O)OC)c1ccccc1CO/N=C(\C)c1cccc(C(F)(F)F)c1	1.09 µM (active)	
COc1ccc2c3c1O[C@H]1[C@H](O)CC[C@H]4[C@@H](C2)N(C)CC[C@@]341		-2.88% (inactive)
CC1CN1 (stereo unspecified)		-4.11% (inactive)
CC(O)C(=O)[O][Hg][c]1ccccc1 (stereo unspecified)	0.545 µM (active)	
CCCCC(CC)COC(=O)OOC(C)(C)C (stereo unspecified)		5.41% (inactive)

Experiment: qHTS assay for small molecules that induce genotoxicity in human embryonic kidney cells expressing luciferase-tagged ATAD5 (AID 651632; active means well fitted activation curve with a large enough effect in the repeat runs; further: nearly all actives have a fitted effect of over 15% in size)
Conditions: HEK293T ATAD5-luciferase induction, 16 h; series mostly up to 83.3 µM; activation: at the top concentration
In short: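 Reporter cells (HEK293T) express luciferase-tagged ATAD5, a protein that accumulates after DNA damage. Treat 16 hr at 37C/5% CO2, add Amplite, wait 30 min at RT, and read luminescence.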

SMILES	activation	Potency
O=c1[nH]c(Cl)c(Cl)cc1Cl	-3.59% (inactive)	
Oc1cccc(Cl)c1Cl	-4.27% [at 95.3 µM] (inactive)	
CC1(C)[C@H](/C=C2\CCSC2=O)[C@@H]1C(=O)OCc1coc(Cc2ccccc2)c1	-7.97% (inactive)	
C=CC(=O)[O][Sn]([CH2]CCC)([CH2]CCC)[CH2]CCC	-17.5% (inactive)	
CCN(CC)C(=S)S		inactive
Fc1ccc(C(OCCN2CCN(CCCc3ccccc3)CC2)c2ccc(F)cc2)cc1	-14.7% (inactive)	
CC[C@H](C)[C@H]1O[C@]2(C=C[C@@H]1C)C[C@@H]1C[C@@H](C/C=C(\C)[C@@H](O[C@H]3C[C@H](OC)[C@@H](O[C@H]4C[C@H](OC)[C@@H](NC)[C@H](C)O4)[C@H](C)O3)[C@@H](C)/C=C/C=C3\CO[C@@H]4[C@H](O)C(C)=C[C@@H](C(=O)O1)[C@]34O)O2	-13.9% (inactive)	
CCC(OC(C)=O)C(CC(C)NC)(c1ccccc1)c1ccccc1 (stereo unspecified)	-4.49% [at 95.3 µM] (inactive)	
Nc1nc(N)c(N)c(N)n1	-0.168% [at 95.3 µM] (inactive)	
O=[N+]([O-])c1cc(C(F)(F)F)c(Cl)c([N+](=O)[O-])c1Nc1ncc(C(F)(F)F)cc1Cl	-14.1% (inactive)	
CCN(CC)CCc1c[nH]c2ccccc12	0.592% [at 95.3 µM] (inactive)	
Brc1cccc(-c2ccccc2)c1	-4.4% [at 95.3 µM] (inactive)	
S=C=Nc1ccccc1	-3.41% [at 95.3 µM] (inactive)	
COP(=O)(OC)Oc1ccc([N+](=O)[O-])cc1	-8.66% (inactive)	
Cc1c([N+](=O)[O-])c(C)c([N+](=O)[O-])c(C(C)(C)C)c1[N+](=O)[O-]	-4.07% (inactive)	
CC(=O)[O][Sn]([c]1ccccc1)([c]1ccccc1)[c]1ccccc1	-13.5% (inactive)	
COP(=S)(OC)Oc1nc(Cl)c(Cl)cc1Cl	-8.6% (inactive)	

SMILES	activation	Potency
CCCCCCCCCCCCCCn1cc[n+](C)c1		inactive
CCCCc1ccccc1	1.21% (inactive)	
BrCCCBr	3.82% [at 95.3 µM] (inactive)	
c1cc[n+]2c(c1)-c1cccc[n+]1CC2	-4.3% (inactive)	
[O-][Cl+3]([O-])([O-])O	2.16% [at 95.3 µM] (inactive)	
COc1c2c(cc3c1OCO3)CCN(C)C2	-6.91% [at 39.1 µM] (inactive)	
ClC1=C(Cl)[C@]2(Cl)[C@H]3[C@H]([C@@H]4C=C[C@H]3C4)[C@@]1(Cl)C2(Cl)Cl		inactive
COc1cnc(OC)n2nc(NS(=O)(=O)c3c(OCC(F)F)cccc3C(F)(F)F)nc12	0.797% (inactive)	
COc1ccc2[nH]cc(CCN(C(C)C)C(C)C)c2c1	0.335% [at 95.3 µM] (inactive)	
CN(C)C(=S)SSC(=S)N(C)C		19.1 µM (active)
CN1C(=O)[C@@H](NC(=O)c2cc3ccccc3[nH]2)N=C(c2ccccc2)c2ccccc21		11.9 µM (active)
COP(=S)(NC(C)C)Oc1ccc(C)cc1[N+](=O)[O-] (stereo unspecified)	-3.7% (inactive)	
CC(Cc1ccc(OCC(=O)O)cc1)NCC(O)c1csc(C(F)(F)F)n1 (stereo unspecified)	2.31% (inactive)	
c1ccc(N=NNc2ccccc2)cc1	5.27% (inactive)	
N#CC(C#N)=NNc1cccc(Cl)c1	-11% (inactive)	
COC(=O)C(C)N(C(=O)c1ccco1)c1c(C)cccc1C (stereo unspecified)	-1.43% (inactive)	

Experiment: qHTS assay for small molecule agonists of the p53 signaling pathway - cell viability (AID 651633); further: nearly all actives have a fitted effect of over 30% in size
Conditions: p53RE-bla HCT-116 viability, ATP luminescence, 16 h; series mostly up to 83.3 µM; activity change, negative = cytotoxicity: at the top concentration
In short: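 p53RE-bla cells, seeded at 4,000 per well and rested 5 h at 37 C/5% CO2, received compounds in DMSO for 16 h at 37 C. CellTiter-Glo was then added, and luminescence was read after 30 min at room temperature to gauge cytotoxicity.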

SMILES	activity change, negative = cytotoxicity	Potency
O=c1[nH]c(Cl)c(Cl)cc1Cl	-4.99% (inactive)	
Oc1cccc(Cl)c1Cl	13.2% [at 95.3 µM] (inactive)	
CC1(C)[C@H](/C=C2\CCSC2=O)[C@@H]1C(=O)OCc1coc(Cc2ccccc2)c1	-9.36% (inactive)	
C=CC(=O)[O][Sn]([CH2]CCC)([CH2]CCC)[CH2]CCC		0.864 µM (active)
CCN(CC)C(=S)S		inactive
Fc1ccc(C(OCCN2CCN(CCCc3ccccc3)CC2)c2ccc(F)cc2)cc1		26.6 µM (active)
CC[C@H](C)[C@H]1O[C@]2(C=C[C@@H]1C)C[C@@H]1C[C@@H](C/C=C(\C)[C@@H](O[C@H]3C[C@H](OC)[C@@H](O[C@H]4C[C@H](OC)[C@@H](NC)[C@H](C)O4)[C@H](C)O3)[C@@H](C)/C=C/C=C3\CO[C@@H]4[C@H](O)C(C)=C[C@@H](C(=O)O1)[C@]34O)O2		10.9 µM (active)
CCC(OC(C)=O)C(CC(C)NC)(c1ccccc1)c1ccccc1 (stereo unspecified)		69.2 µM (active)
Nc1nc(N)c(N)c(N)n1	-13.5% [at 95.3 µM] (inactive)	
O=[N+]([O-])c1cc(C(F)(F)F)c(Cl)c([N+](=O)[O-])c1Nc1ncc(C(F)(F)F)cc1Cl		27.3 µM (active)
CCN(CC)CCc1c[nH]c2ccccc12	36.3% [at 95.3 µM] (inactive)	
Brc1cccc(-c2ccccc2)c1	17.7% [at 95.3 µM] (inactive)	
S=C=Nc1ccccc1	-12.3% [at 95.3 µM] (inactive)	
COP(=O)(OC)Oc1ccc([N+](=O)[O-])cc1	12.4% (inactive)	
Cc1c([N+](=O)[O-])c(C)c([N+](=O)[O-])c(C(C)(C)C)c1[N+](=O)[O-]	18.8% (inactive)	
CC(=O)[O][Sn]([c]1ccccc1)([c]1ccccc1)[c]1ccccc1		3.44 µM (active)
COP(=S)(OC)Oc1nc(Cl)c(Cl)cc1Cl	-8.6% (inactive)	

SMILES	activity change, negative = cytotoxicity	Potency
CCCCCCCCCCCCCCn1cc[n+](C)c1		43.4 µM (active) and 67.8 µM (active) and inactive
CCCCc1ccccc1	13.5% (inactive)	
BrCCCBr	5.06% [at 95.3 µM] (inactive)	
c1cc[n+]2c(c1)-c1cccc[n+]1CC2	-24.3% (inactive)	
[O-][Cl+3]([O-])([O-])O	21.5% [at 95.3 µM] (inactive)	
COc1c2c(cc3c1OCO3)CCN(C)C2	21.7% [at 39.1 µM] (inactive)	
ClC1=C(Cl)[C@]2(Cl)[C@H]3[C@H]([C@@H]4C=C[C@H]3C4)[C@@]1(Cl)C2(Cl)Cl		30.6 µM (active) and 61.1 µM (active)
COc1cnc(OC)n2nc(NS(=O)(=O)c3c(OCC(F)F)cccc3C(F)(F)F)nc12	13.8% (inactive)	
COc1ccc2[nH]cc(CCN(C(C)C)C(C)C)c2c1	18.8% [at 95.3 µM] (inactive)	
CN(C)C(=S)SSC(=S)N(C)C		29.8 µM (active) and 26.9 µM (active) and 27.3 µM (active)
CN1C(=O)[C@@H](NC(=O)c2cc3ccccc3[nH]2)N=C(c2ccccc2)c2ccccc21	10.3% (inactive)	
COP(=S)(NC(C)C)Oc1ccc(C)cc1[N+](=O)[O-] (stereo unspecified)	10.5% (inactive)	
CC(Cc1ccc(OCC(=O)O)cc1)NCC(O)c1csc(C(F)(F)F)n1 (stereo unspecified)	14.8% (inactive)	
c1ccc(N=NNc2ccccc2)cc1		inactive
N#CC(C#N)=NNc1cccc(Cl)c1		0.864 µM (active)
COC(=O)C(C)N(C(=O)c1ccco1)c1c(C)cccc1C (stereo unspecified)	-6.49% (inactive)	
